From PubChem BioAssay AID720597 (Broad Institute, 2013)
Potency and affinity values are given separately. Active and inactive are the calls of the source.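 Rule for the calls: active = fitted half-maximal dose no more than twice the top valid tested dose, for compounds that lower signal; inconclusive = fit invalid, or curve flat with activity between -70 and -30; inactive = potency past limit, curve flat within ±30, or signal increasing.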

biological target: NAD-dependent protein deacylase sirtuin-5, mitochondrial (Homo sapiens) (UniProt Q9NXA8); assay: blockers of sirtuin-5 peptide desuccinylation – biochemical, fluorescence imaging, cherry-pick, set 6, dose response (AID 720597); conditions: Purified SirT5, succinyl-peptide-AMC/trypsin fluorescence; series mostly up to 15 µM;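 note: lower AMC signal can also come from blocking the trypsin step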
Sequence (Q9NXA8 whole entry, looked up): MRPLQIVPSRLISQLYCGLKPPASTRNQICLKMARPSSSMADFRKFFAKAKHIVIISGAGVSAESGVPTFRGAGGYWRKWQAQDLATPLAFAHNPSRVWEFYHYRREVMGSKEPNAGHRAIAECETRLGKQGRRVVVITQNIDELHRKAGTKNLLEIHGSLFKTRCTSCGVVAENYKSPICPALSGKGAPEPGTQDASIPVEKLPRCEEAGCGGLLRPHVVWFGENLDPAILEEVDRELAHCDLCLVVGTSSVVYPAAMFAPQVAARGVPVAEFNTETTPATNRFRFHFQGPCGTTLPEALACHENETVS

outcome, inactive:
COc1ccc(NC(=O)Nc2ccc3c(c2)C(=O)N([C@H](C)CO)C[C@H](C)[C@@H](CN(C)Cc2ccc(C(F)(F)F)cc2)O3)cc1
C[C@@H]1CN([C@H](C)CO)C(=O)Cc2cc(NS(=O)(=O)c3ccc(Cl)cc3)ccc2O[C@H]1CN(C)Cc1ccc(Oc2ccccc2)cc1
C[C@@H]1CN([C@H](C)CO)C(=O)c2cc(-c3cccc(F)c3)cnc2O[C@@H]1CN(C)C
CCCNC(=O)N1[C@@H]2Cn3c(cccc3=O)[C@H]1[C@@H](C(=O)N1CCC(Cc3ccccc3)CC1)[C@@H]2CO
O=C(C[C@H]1CC[C@H](NC(=O)C2CCC2)[C@H](CO)O1)NCc1ccccc1Cl
CC(=O)N(C)C[C@H]1Oc2ncc(-c3cccc(F)c3)cc2C(=O)N([C@@H](C)CO)C[C@H]1C
C[C@@H]1CN([C@H](C)CO)C(=O)c2cccc(NC(=O)c3ccncc3)c2O[C@@H]1CN(C)S(C)(=O)=O
Cc1ccc(S(=O)(=O)N(C)C[C@@H]2OCCCC[C@H](C)Oc3ccc(NS(=O)(=O)c4ccc(Cl)cc4)cc3C(=O)N([C@H](C)CO)C[C@@H]2C)cc1
CS(=O)(=O)N(CC(=O)NC1CCCC1)c1cccc(F)c1
COc1ccc(NC(=O)N(C)C[C@@H]2Oc3ccc(NS(=O)(=O)c4ccc(F)cc4)cc3C(=O)N([C@H](C)CO)C[C@H]2C)cc1
COc1ccc(NC(=O)Nc2ccc3c(c2)C(=O)N([C@@H](C)CO)C[C@H](C)[C@@H](CN(C)Cc2ccccc2)OCCCC[C@H](C)O3)cc1
Cc1ccccc1S(=O)(=O)N(C)C[C@H]1OCc2ccccc2-c2c(n(C)c3ccccc23)C(=O)N([C@@H](C)CO)C[C@@H]1C
C[C@H](CO)N1C[C@H](C)[C@@H](CN(C)S(=O)(=O)c2ccccc2F)Oc2cc(C#Cc3cccc(F)c3)ccc2S1(=O)=O
Cc1noc(C)c1S(=O)(=O)Nc1ccc2c(c1)CC(=O)N([C@H](C)CO)C[C@H](C)[C@@H](CN(C)Cc1ccc(C(=O)O)cc1)O2
COc1ccc(S(=O)(=O)Nc2ccc3c(c2)C(=O)N([C@H](C)CO)C[C@H](C)[C@H](CN(C)Cc2ccc(C(F)(F)F)cc2)OCCCC[C@@H](C)O3)cc1
COc1ccccc1S(=O)(=O)N(C)C[C@H]1Oc2cc(C#CCC(C)C)ccc2S(=O)(=O)N([C@H](C)CO)C[C@@H]1C
Cc1ccc(S(=O)(=O)N(C)C[C@@H]2OCCCC[C@@H](C)Oc3ccc(NS(=O)(=O)c4ccccc4)cc3C(=O)N([C@H](C)CO)C[C@H]2C)cc1
COc1ccc(NC(=O)N(C)C[C@@H]2Oc3cc(C#CCC(C)C)ccc3S(=O)(=O)N([C@H](C)CO)C[C@H]2C)cc1
O=C(NCC[C@@H]1CC[C@@H](NC(=O)C2CC2)[C@@H](CO)O1)c1cc(Cl)cc(Cl)c1
O=C1CN(S(=O)(=O)c2ccccc2)C[C@@H]2[C@H](c3ccc(C#Cc4ccccc4)cc3)[C@H](CO)N12
Cc1ccc(S(=O)(=O)Nc2ccc3c(c2)C(=O)N([C@@H](C)CO)C[C@H](C)[C@@H](CN(C)S(=O)(=O)c2ccccc2)OCCCC[C@@H](C)O3)cc1
COc1ccc(S(=O)(=O)Nc2ccc3c(c2)C(=O)N([C@@H](C)CO)C[C@@H](C)[C@@H](CN(C)Cc2ccc(C(F)(F)F)cc2)OCCCC[C@H](C)O3)cc1
COc1ccc(NC(=O)N[C@@H]2CC[C@H](CCn3cc(-c4ccc(OC)cc4)nn3)O[C@@H]2CO)cc1
O=C(CCN1CCCCC1)N[C@H]1CC[C@@H](CCn2cc(-c3ccc(F)cc3)nn2)O[C@H]1CO
O=C1CN(Cc2ccccc2)C[C@@H]2[C@H](c3ccc(-c4ccccc4)cc3)[C@H](CO)N12
Cc1noc(C)c1NC(=O)Nc1ccc2c(c1)C(=O)N([C@H](C)CO)C[C@@H](C)[C@@H](CN(C)Cc1ccc(C(=O)Nc3ccccc3N)cc1)O2
O=C(C[C@@H]1C[C@H]2c3cc(NC(=O)Nc4ccc(C(F)(F)F)cc4)ccc3O[C@H]2[C@H](CO)O1)NCc1ccc2c(c1)OCO2
C[C@H](CO)N1C[C@H](C)[C@H](CN(C)S(=O)(=O)c2ccc(Cl)cc2)OCCCC[C@H](C)Oc2ccc(NC(=O)Nc3ccc4c(c3)OCO4)cc2C1=O
